Measured values reported in PubChem BioAssay AID940 (Emory University Molecular Libraries Screening Center, 2007).
Out of some 260,000 compounds screened, about 2,200 (0.85%) were called active. The sample holds actives, similar compounds and a random draw of the others, so the mix is not that of the screen.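 Rule for the calls: active = compounds whose cAMP rise, as percent of the full-agonist control response, exceeds 60; inactive = the rest.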

Molecular target: Prostaglandin E2 receptor EP2 subtype (Homo sapiens) (UniProt P43116)
Sequence (P43116 whole entry, looked up): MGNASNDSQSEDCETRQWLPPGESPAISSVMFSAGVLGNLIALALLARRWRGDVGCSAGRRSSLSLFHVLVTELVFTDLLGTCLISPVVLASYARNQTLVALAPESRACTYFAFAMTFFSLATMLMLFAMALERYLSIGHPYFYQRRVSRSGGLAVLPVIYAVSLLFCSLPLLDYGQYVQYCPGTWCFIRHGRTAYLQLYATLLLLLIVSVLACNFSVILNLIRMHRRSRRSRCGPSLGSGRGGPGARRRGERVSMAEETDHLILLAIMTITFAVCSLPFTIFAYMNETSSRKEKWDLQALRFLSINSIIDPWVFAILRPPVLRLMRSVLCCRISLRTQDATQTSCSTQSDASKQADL
Experiment: EP2 receptor modulators, cAMP readout, primary screen, cell-based, HTRF cAMP, PGE2 stimulation (AID 940);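 note: rat C6 glioma line stably carrying human EP2 under a CMV promoter; the protocol text gives 20 µM as final concentration; 100% = response of wells given 1 µM PGE2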
Settings: EP2-expressing cells, cAMP HTRF FRET, PGE2 co-stimulation; at 25 µM; active compounds read high

| SMILES | induction |
| --- | --- |
| COCCn1c(=O)n(CC(=O)N2CCN(c3ccccc3F)CC2)c2cccnc21 | 0.09% (inactive) |
| CCCc1nn(CC(=O)NC2CC2)c(=O)c2cc3ccsc3n12 | -12% (inactive) |
| COc1ccc2[nH]c(=O)c(CN(CCCO)C(=S)NCCCN(C)C)cc2c1 | -11.3% (inactive) |
| C=C(C)Cn1c(N2CCC(C)CC2)nc2c1c(=O)[nH]c(=O)n2C | -6.93% (inactive) |
| Cc1c(CN(C)C(=O)CSc2nc(-c3cccs3)cc(C(F)(F)F)n2)cnn1C | 9.94% (inactive) |
| COc1cccc(CN(Cc2ccco2)Cc2cncn2C)c1 | -1.11% (inactive) |
| CCC(c1nnnn1C1CCCCC1)N(Cc1cccs1)Cc1cc2cc(C)cc(C)c2[nH]c1=O (stereo unspecified) | 75.2% (active) |
| CC(C)(C)c1nn(-c2ccc(F)cc2)c2[nH]c(=O)c(CNCCc3ccncc3)cc12 | -25.4% (inactive) |
| CC(C)NC(=O)CN1N=C(c2ccccc2)Cn2c(cc3ccccc32)C1=O | -36.4% (inactive) |
| O=C(NCC1CCCO1)C(=O)Nc1cc(Cl)cc(Cl)c1 (stereo unspecified) | -89.4% (inactive) |
| Cn1c(=O)c2c(nc(N3CCN(c4ccccc4)CC3)n2CCC#N)n(C)c1=O | -28.3% (inactive) |
| CN(C)CCCn1c(SCCN2C(=O)c3ccccc3C2=O)nc2ccccc2c1=O | -26% (inactive) |
| Fc1ccc(N2N=C(c3cccs3)CC2c2ccco2)c(F)c1 (stereo unspecified) | 63.6% (active) |
| CCOc1ccc(-c2nc(-c3cc4ccccc4[nH]c3=O)no2)cc1 | -8.73% (inactive) |
| O=P(O)(CP(=O)(c1ccccc1)c1ccccc1)c1ccccc1O | -5.29% (inactive) |
| CN1CCN(C(c2ccccc2Cl)c2nnnn2C2CCCCC2)CC1 (stereo unspecified) | -13.7% (inactive) |
| CCc1cc2cc3c(cc2nc1SCC(=O)Nc1ccccc1Br)OCCO3 | -3.39% (inactive) |
| CCOC(=O)c1c(-c2ccc(C)cc2C)csc1NC(=O)CSc1nnnn1C | 63.5% (active) |
| Cc1cc(=O)n2c3c(cccc13)CCC2 | 1.93% (inactive) |
| CCc1cc2ccccc2nc1SCC(=O)Nc1ccccc1Br | 65.9% (active) |
| O=C(c1cc2sccc2n1Cc1ccc(F)cc1)N1CCc2ccccc21 | 63% (active) |
| O=c1c2ccccc2c(-c2ccc(Br)cc2)nn1Cc1ccccc1 | 71.6% (active) |
| CCn1c(COc2ccc(OC)cc2)nnc1SC(C)C(=O)Nc1ccccc1C (stereo unspecified) | 28.9% (inactive) |
| Cc1nc2ccccc2c(-c2ccccc2)c1C(=O)c1ccccc1 | 94.7% (active) |

| SMILES | induction |
| --- | --- |
| CSc1ncc(C(=O)N2CC(CN3CCOCC3)c3ccccc32)cn1 (stereo unspecified) | -3.66% (inactive) |
| Cc1nn(CC#N)c(=O)n1N(C)c1ncc(C(F)(F)F)cc1Cl | 2.11% (inactive) |
| COC(=O)c1c(NC(=O)C(C)C)sc(C(=O)Nc2cc(C)ccc2C)c1C | 62% (active) |
| COc1cccc(CN2CCN(C(=O)CCn3nnc4ccccc43)[C@@H](C)C2)c1 | -13.9% (inactive) |
| COc1cccc(CN2CCC(C(=O)NC(C)(C)C)CC2)c1O | -12.3% (inactive) |
| NC(=O)Cn1c(=O)oc2ccccc21 | 8.45% (inactive) |
| Cc1cc(NC(=O)CSc2nc3cc(Cl)ccc3c(=O)n2Cc2ccco2)no1 | -4.33% (inactive) |
| CS(=O)(=O)N1CCc2cc(C(=O)N3C4CCC3CC(c3ccc(F)cc3)C4)ccc21 (stereo unspecified) | -36.1% (inactive) |
| CCOC(=O)C(=O)Nc1sc(C(=O)Nc2cc(C)ccc2C)c(C)c1C(=O)OC | -1.65% (inactive) |
| COc1ccc(S(=O)(=O)NCc2ccc3c(c2)OCO3)c(Cl)c1Cl | -0.88% (inactive) |
| CCCc1nc(SCC(=O)Nc2ccc(S(=O)(=O)N(C)C)cc2)c2ccccc2n1 | 0.33% (inactive) |
| CCc1nn(CC(=O)NC(C)c2ccccn2)c(=O)c2cc3ccsc3n12 (stereo unspecified) | -14.5% (inactive) |
| CCOCCCNC(=O)CSc1ncnc2c1sc1nc3ccccc3cc12 | -36% (inactive) |
| CCCc1nc(SCC(=O)OCC)c2c(C)c(C)sc2n1 | 74% (active) |
| Cc1cccc(Cn2c(N3CCN(c4ccccc4)CC3)nc3c2c(=O)n(C)c(=O)n3C)c1 | 67.6% (active) |
| CCn1c(SCC(=O)Nc2cccc3ccccc23)nc2c1c(=O)n(C)c(=O)n2C | -26.4% (inactive) |
| Cc1ccc2c(c1)C(=O)CC1(CCN(C(=O)N3CCOCC3)CC1)O2 | -15.2% (inactive) |
| O=C(Nc1cc(Cl)cc(Cl)c1)C1CCN(C(=O)c2cccs2)CC1 | -118% (inactive) |
| N#Cc1c(NC(=O)CSc2nc3ccccc3c(=O)n2Cc2ccco2)sc2c1CCCC2 | -3.51% (inactive) |
| COC(=O)CSc1nnc(-c2ccc3[nH]c(C)c(C)c3c2)o1 | -58.2% (inactive) |
| Cc1ccc(-c2c(C)[nH]n3c(=O)c4c(nc23)CCC4)cc1 | -89.9% (inactive) |
| Cc1ccc(Cn2c3ccccc3n3c(SCC(=O)N4CCc5ccccc54)nnc23)cc1 | -8.29% (inactive) |
| Cc1ccc2[nH]c(=O)c(C(c3nnnn3Cc3ccc(F)cc3)N3CCCC3)cc2c1 (stereo unspecified) | -4.96% (inactive) |
| COC(=O)C1NN=C(C(=O)c2ccc(Br)cc2)C1c1cccc(Br)c1 (stereo unspecified) | 0.95% (inactive) |

| SMILES | induction |
| --- | --- |
| CCNC(=O)c1c(O)c2cccc3c2n(c1=O)CC3 | 60.8% (active) |
| O=C(Cc1cccs1)Nc1nnc(-c2ccccc2Cl)s1 | -20% (inactive) |
| COc1cc(OC)c(NC(=O)c2ccc(Br)o2)cc1Cl | -17.9% (inactive) |
| Clc1c(-c2nnc(-c3ccc(N4CCOCC4)cc3)o2)sc2ccccc12 | -13.2% (inactive) |
| CC1(C)Cc2nc3sc4c(SCC(=O)NC(c5ccccc5)c5ccccc5)ncnc4c3cc2CO1 | 70.1% (active) |
| Cc1cc2c(s1)c1cnn(CC(=O)NC(C)C)c(=O)c1n2C | -39.8% (inactive) |
| C=CCNc1nc(-c2sc(NC(=O)c3ccccc3)nc2C)cs1 | -131% (inactive) |
| O=C(CCn1c(SCC(=O)c2ccccc2)nc2ccccc2c1=O)NCc1ccc(F)cc1 | 11.2% (inactive) |
| COC(=O)CSc1nc2c(c(C3CC=CCC3)c1C#N)CCC2 (stereo unspecified) | 68.1% (active) |
| COc1ccc(OC)c(C(=O)CSc2ncnc3c2cnn3-c2ccccc2C)c1 | 44.3% (inactive) |
| C#CCN(N(C)c1ncc(C(F)(F)F)cc1Cl)S(=O)(=O)c1ccc2ccccc2c1 | 61.4% (active) |
| CCCOC(=O)Cn1cnc2sc(C)c(-c3ccc(Cl)cc3)c2c1=O | 27.2% (inactive) |
| CCc1ncc(CNC2(c3ccc(Cl)cc3)CCC2)cn1 | -47% (inactive) |
| O=C(COC(=O)c1ccccc1)Nc1ccccc1Sc1ccccc1 | 68.5% (active) |
| CCOc1ccc(NC(=O)CSc2ncnc3c2sc2ccccc23)cc1 | 78.8% (active) |
| CCOC(=O)C1=C(CN2CCCCCC2)NC(=O)NC1c1cccc([N+](=O)[O-])c1 (stereo unspecified) | -9.45% (inactive) |
| Cc1cccc(C(=O)Nc2ccccc2N2CCN(c3ccc(F)cc3)CC2)c1 | 49.9% (inactive) |
| Cc1cc(C)c2cc(C(c3nnnn3C(C)(C)C)N3CCCc4ccccc43)c(=O)[nH]c2c1 (stereo unspecified) | 26.2% (inactive) |
| COc1ccccc1NC(=S)N(Cc1cc2c(C)cc(C)cc2[nH]c1=O)C1CCCC1 | 3.07% (inactive) |
| CCC(c1nnnn1C1CCCC1)N(Cc1cccs1)Cc1cc2ccc(C)c(C)c2[nH]c1=O (stereo unspecified) | 49% (inactive) |
| COc1ccc(N=Nc2ccc(O)c(P(=O)(c3ccccc3)c3ccccc3)c2)cc1 | 25.3% (inactive) |
| Oc1ccc(/C=N/N(Cc2ccccc2)c2ccccc2)cc1 | 67.5% (active) |
| CCc1ccc2oc(=O)cc(CN3CCCCC3C)c2c1 (stereo unspecified) | 64.2% (active) |
| CCOC(=O)C1=C(C)NC(=O)NC1c1ccccc1 (stereo unspecified) | 19% (inactive) |

| SMILES | induction |
| --- | --- |
| COC(=O)CSc1nc2ccccc2c(=O)n1Cc1ccccc1 | 47.6% (inactive) |
| NC(=O)c1nnn(-c2ccc(S(=O)(=O)N3CCCCC3)cc2)c1N | 11.5% (inactive) |
| C=CCNC(=O)CN1CCC(c2ccccc2F)CC1 | -47.4% (inactive) |
| O=c1cc(N2CCN(Cc3ccccc3)CC2)c(-c2ccccc2)n[nH]1 | -2.25% (inactive) |
| COc1cc(C2NC(=O)NC(C)=C2C(=O)Nc2ccc(C)cc2C)ccc1O (stereo unspecified) | 5.85% (inactive) |
| Cn1nnc2cc(NC(=O)Nc3ccc(F)cc3)ccc21 | -20.8% (inactive) |
| Cc1ccccc1-n1c(SCC(=O)N2CCCCCC2)nnc1-c1cccnc1 | -15.5% (inactive) |
| O=C(Nc1ccccc1N1CCN(C(=O)c2ccccc2)CC1)c1ccc2c(c1)OCO2 | -6.37% (inactive) |
| COc1cccc(NC(=O)c2ccccc2SC)c1 | 61.4% (active) |
| CCOc1ccc2cc(C#N)c(SCC(=O)OC)nc2c1 | 47% (inactive) |
| COc1ccc(C(=O)N2CCc3cc(OC)c(OC)cc3C2c2ccccc2)cc1OC (stereo unspecified) | 24.2% (inactive) |
| CC1(C)CC2CC(C)(CN2C(=O)c2ccc(Cl)cc2)C1 (stereo unspecified) | -5% (inactive) |
| O=C(CS(=O)(=O)c1cn(Cc2cccc(F)c2)c2ccccc12)N1CCCCC1 | -10.4% (inactive) |
| COc1ccc(N(C(C)C(=O)N2CCN(C)CC2)S(C)(=O)=O)cc1 (stereo unspecified) | -14.6% (inactive) |
| CCOC(=O)c1c(-c2cccc(C)c2)csc1NC(=O)c1c(-c2ccccc2)noc1C | 34.1% (inactive) |
| Cc1nn(CC(=O)Nc2ccc(C#N)cc2)c(C)c1[N+](=O)[O-] | 40.4% (inactive) |
| NC(=O)COc1ccc(NC(=O)c2ccccc2-c2ccccc2)cc1 | -20.6% (inactive) |
| CCN(CC)C(=O)CSc1nc2c(C)c(C)ccc2cc1C#N | 27.6% (inactive) |
| CC1CCCCN1CC(=O)NCc1ccc2c(c1)OCO2 (stereo unspecified) | 8.14% (inactive) |
| CCOc1ccc2[nH]c(=O)c(C(c3nnnn3CCOC)N3CCN(C)CC3)cc2c1 (stereo unspecified) | -18.3% (inactive) |
| COc1cc(C2NC(=O)NC(C)=C2C(=O)Nc2cc(Cl)ccc2C)cc(OC)c1OC (stereo unspecified) | -22.7% (inactive) |
| O=C(Cn1nc(-c2cccnc2)oc1=O)N1CCCC1 | -282% (inactive) |
| COc1ccc(C2(C(=O)N3CCC(n4cnc5cccnc54)CC3)CCCC2)cc1 | 11.4% (inactive) |
| Cc1cc(CN2CCc3c(nc(N4CCCC4)[nH]c3=O)C2)c(C)n1-c1cccnc1 | -32.9% (inactive) |
